Target: T1, Monocarboxylate transporter 1 (UniProt P53985)
T1 sequence: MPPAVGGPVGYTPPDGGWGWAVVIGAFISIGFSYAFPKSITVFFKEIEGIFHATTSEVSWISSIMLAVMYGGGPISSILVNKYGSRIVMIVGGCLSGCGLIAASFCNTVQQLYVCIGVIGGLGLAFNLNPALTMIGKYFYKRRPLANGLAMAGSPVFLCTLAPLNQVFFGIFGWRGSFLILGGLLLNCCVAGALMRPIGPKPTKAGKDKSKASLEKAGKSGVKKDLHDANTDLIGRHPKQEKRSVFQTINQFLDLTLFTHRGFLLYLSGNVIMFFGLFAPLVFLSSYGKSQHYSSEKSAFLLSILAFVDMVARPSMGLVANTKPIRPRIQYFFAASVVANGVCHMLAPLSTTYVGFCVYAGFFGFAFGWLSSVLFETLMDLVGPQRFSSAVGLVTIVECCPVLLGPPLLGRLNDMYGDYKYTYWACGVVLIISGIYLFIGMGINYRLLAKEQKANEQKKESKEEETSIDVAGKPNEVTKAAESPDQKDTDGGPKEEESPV
Experiment: cross-link between two proteins; cross-linking mass spectrometry

Q: For “Sodium/potassium-transporting ATPase subunit alpha-1, P05023”, which “listed as a hit” value is on record?
A: Its value is “yes”.

From publication PMC11024108
